# From PubChem
# Hits are enriched below; roughly 3.5% of the tested compounds scored in any of these assays.
# TMEM16A inh – blocks the mouse calcium-activated chloride channel TMEM16A; HEK293 TMEM16A/YFP iodide influx fluorescence, ionomycin; normalized B-score (activity score, 25-100; higher = stronger inhibition) at 10 µM; Q8BHY3; 310,000 compounds, 1.2% hits; AID 588511;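 active = ratio plate-corrected score three or more library SD toward inhibition, starting fluorescence score within five deviations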;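 also: score derived from kinetic fluorescence span divided by baseline fluorescence per well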
# Kir21 inh – blocks the mouse Kir2.1 inward-rectifier potassium channel; P35561; HEK293-Kir2.1, FluxOR thallium flux fluorescence; active compounds read low; B-score at 10 µM; 310,000 compounds, 0.85% hits; AID 1672;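 active = fluorescence ratio B-score at or below minus 3 SD of library scores, with starting-brightness B-score within 2 SD, cut at about -4.2 in these data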;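 also: channel flux triggered by added potassium and thallium sulfate stimulus; B-score of peak minus minimum fluorescence over baseline after thallium stimulus; more negative B-score means stronger Kir2.1 block with less thallium influx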
# Target sequence (P35561 whole entry, looked up): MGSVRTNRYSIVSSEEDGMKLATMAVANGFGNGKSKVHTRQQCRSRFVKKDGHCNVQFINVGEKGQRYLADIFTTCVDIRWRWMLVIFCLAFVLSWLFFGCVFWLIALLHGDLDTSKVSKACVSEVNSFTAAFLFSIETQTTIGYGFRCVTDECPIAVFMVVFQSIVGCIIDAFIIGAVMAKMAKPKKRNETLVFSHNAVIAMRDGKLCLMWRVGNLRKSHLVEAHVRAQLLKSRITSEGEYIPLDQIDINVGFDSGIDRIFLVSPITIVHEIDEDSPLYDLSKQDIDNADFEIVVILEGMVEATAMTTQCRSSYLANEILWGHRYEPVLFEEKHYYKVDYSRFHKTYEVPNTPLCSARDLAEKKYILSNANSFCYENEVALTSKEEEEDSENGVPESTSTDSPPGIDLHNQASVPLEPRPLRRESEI
# KCNK3 block – human KCNK3 channel inhibition, primary screen | CHO-KCNK3 thallium flux, FluxOR fluorescence; active compounds read low | AID 602410 | O14649 | B-score at 10 µM | 340,000 compounds, 0.84% hits;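 active = B-score under library mean minus 4 SD, starting fluorescence ratio at most library mean plus 5 SD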;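 also: more negative B-score means stronger inhibition of thallium flux through KCNK3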
# KCNK9 inh – inhibitors of human KCNK9 two-pore domain potassium channel | 310,000 compounds, 1.2% hits | Q9NPC2 | AID 488922 | B-score at 10 µM | HEK293 KCNK9, FluxOR thallium flux fluorescence; active compounds read low;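 active = ratio B-score over 3 SD below the library mean, with starting fluorescence within 5 SD of its mean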;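 also: negative B-score means less thallium flux so channel inhibition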
# TMEM16A act – activates or potentiates the mouse TMEM16A chloride channel | HEK293 TMEM16A/YFP-H148Q/I152L, iodide quench fluorescence; active compounds read low | 340,000 compounds, 0.3% hits | B-score at 10 µM | AID 623877;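 active = fluorescence-ratio B-score plate-corrected deviation score at least 3 library SD below zero, with starting fluorescence score within 5 deviations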;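 also: channel opened by trigger with iodide after compound preincubation; score built on the fluorescence ratio of max minus min over baseline; more negative score means more quench and so TMEM16A activation or potentiation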
# KCNK9 inh conf – confirmation of human KCNK9 potassium channel inhibitors; shares compounds with KCNK9 inh; HEK293 KCNK9 cells, FluxOR thallium flux fluorescence; inhibition, % at 10 µM; 4,900 compounds, 43% hits;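 active = thallium signal inhibited by more than 5 SD of the compound-free buffer control wells, on both duplicate plates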;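 also: 0% = assay buffer control wells without compound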
# Kir21 sel – selectivity of KCNK9 modulators against mouse Kir2.1. shares compounds with KCNK9 inh. Kir2.1 cells, FluxOR thallium flux fluorescence. inhibition, % at 10 µM. 4,900 compounds, 4% hits. AID 492993;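 active = thallium signal drop more than 5 SD beyond the mean of the no-compound control wells, seen in both duplicate plates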;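 also: signal is fluorescence rise after thallium addition divided by baseline fluorescence; plate controls were assay buffer only for no effect and full block by chlorpromazine control for full effect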
# KCNK9 uninduced – non-induced cell nonspecific activity of KCNK9 modulators | shares compounds with KCNK9 inh | non-induced KCNK9-HEK293, FluxOR thallium flux | inhibition, % at 10 µM | 4,900 compounds, 40% hits | AID 492997;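 active = thallium signal drop beyond 5 SD of the untreated control mean, on both duplicate plates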;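 also: plate controls were buffer only IC0 wells for no effect and SID17386958 at its maximal inhibitory level for full effect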
# Starred values were filed as active, the others as inactive; i = inactive; . = no result given.
SMILES,TMEM16A inh,Kir21 inh,KCNK3 block,KCNK9 inh,TMEM16A act,KCNK9 inh conf,Kir21 sel,KCNK9 uninduced
Cc1ccc(-c2nnc(SCC(C)C)n2C)cc1,i,0.31,i,i,i,.,.,.
COc1ccc(CNC(=O)CN2CCC(NC(=O)c3cccc(OC)c3)CC2)cc1,.,.,i,.,.,.,.,.
Cc1csc2sc(-c3ccnc(SCC(=O)NCc4ccccc4)n3)c(C)c12,i,1.91,i,-9.19*,i,i,i,31.5%*
COc1ccccc1C(=O)N1c2ccccc2Sc2ccccc21,i,0.59,i,-13.6*,i,54.0%*,i,42.0%*
O=C(CCc1nc2ccccc2c(=O)[nH]1)Nc1cc(C(F)(F)F)ccc1N1CCOCC1,i,-0.5,i,i,i,.,.,.
CCCCCCCC(=O)NNC(=O)c1c(O)c2ccccc2n(CCC)c1=O,i,-0.25,i,i,i,i,i,i
Cn1nc(-c2ccccc2)c(-c2nc(-c3ccccc3Cl)no2)c1Cl,i,-1.16,i,-10.4*,i,41.0%*,i,32.0%*
N/C(=N\OC(=O)CSc1ccccc1)c1ccncc1,i,-1.33,i,i,i,.,.,.
Cc1cccc(NC(=O)CN2CCc3cc4c(cc3C2)OCCCO4)c1,i,0.45,i,i,i,i,i,i
O=C(CN1c2cccc3cccc(c23)S1(=O)=O)Nc1c(F)c(F)c(F)c(F)c1F,.,.,i,.,i,.,.,.
CC1C=Cc2ccccc2N1C(=O)c1ccccc1 (configuration not stated),i,-2.94,i,i,i,.,.,.
COC(C(=O)Nc1ccc(NC(=O)C(OC)c2ccccc2)cc1)c1ccccc1 (configuration not stated),i,-0.98,i,i,i,.,.,.
CC1Cc2ccccc2N1C(=O)CCN1C(=O)C2C3C=CC(C3)C2C1=O (configuration not stated),i,0.83,i,i,i,.,.,.
Cc1noc(C)c1C(=O)NC1=NCCS1,i,1.24,i,i,i,.,.,.
Cc1ccc2cc(C)c(N3CCN(c4ccccn4)CC3)nc2c1,i,-0.15,i,i,i,i,i,26.0%*
CCOC(=O)c1ccc(N=Cc2cnc(N)nc2N)cc1,.,.,i,.,i,.,.,.
COc1ccc(NC(=O)c2ccccc2Oc2ccccc2)c(OC)c1,i,-0.18,i,-8.4*,i,55.0%*,i,29.5%*
CC(=O)c1cccc(NC(=O)CSc2n[nH]c(=O)n2C2CC2)c1,.,.,i,.,i,.,.,.
CSCCC(N=C(NS(=O)(=O)c1ccc(C)cc1)c1ccccc1)C(=O)O (configuration not stated),i,2.61,i,i,i,.,.,.
Cc1ccc(-c2noc(CN(C(=O)c3cccc(Br)c3)C(C)C)n2)cc1,i,-1.8,i,i,i,.,.,.
COc1cc(NC(=S)NCCc2c[nH]c3ccccc23)c(OC)cc1Cl,i,-1.13,i,i,i,.,.,.
Cc1ccc(C)c(Nc2nc(-c3ccncc3)nc3ccccc23)c1,i,-1.27,i,i,i,.,.,.
CCOc1cc(CN2CCN(c3cccc(C(F)(F)F)c3)CC2)ccc1O,i,-0.96,i,i,i,i,i,i
CC(C)(C)n1nnnc1C(c1ccncc1)N1CCN(c2ccc(O)cc2)CC1 (configuration not stated),i,1.09,i,i,i,.,.,.
N#CN1CCC(NS(=O)(=O)c2ccc(C(F)(F)F)cc2)CC1,.,.,i,.,i,.,.,.
SMILES,TMEM16A inh,Kir21 inh,KCNK3 block,KCNK9 inh,TMEM16A act,KCNK9 inh conf,Kir21 sel,KCNK9 uninduced
COc1cccc(OCc2nc(-c3ccc(Br)o3)no2)c1,i,-3.71,i,i,i,i,i,i
COc1ccccc1-c1cc(-c2ccccc2)nc(SCC(=O)O)c1C#N,i,0.05,i,i,i,.,.,.
Cc1cc(C)c(S(=O)(=O)NCC2CCC(C(=O)NCCCN3CCC(C)CC3)CC2)c(C)c1 (configuration not stated),i,-2.5,i,i,i,.,.,.
COc1ccc(CNC(=O)COC(=O)[C@@H]2CCCN2C(=O)c2cccs2)cc1,.,.,i,.,i,.,.,.
CC(C)CC(=O)Nc1cccc(-c2csc(-c3ccccc3)n2)c1,i,-0.47,i,-13.8*,i,67.0%*,i,31.5%*
C(#Cc1ccccc1)CN1CCN(c2ccccn2)CC1,i,3.78,i,i,i,i,i,i
Cc1cc(C)c2c(=O)n(CC(=O)NC3CCCC3)sc2n1,i,-1.19,i,i,i,.,.,.
CSc1ccc(CN(C)C(=O)CCNS(=O)(=O)c2ccc(C)c(C)c2)cc1,i,-2.94,i,i,i,i,i,i
COc1ccc(-c2nn(-c3ccccc3)cc2/C=N/N2C(=O)CSC2=S)cc1,i,-1.54,i,i,i,.,.,.
CCn1c(CSc2nc3ccccc3s2)nnc1SCC(N)=O,i,0.61,i,i,i,.,.,.
O=C(COC(=O)c1c2c(nc3ccccc13)CCN(Cc1ccccc1)C2)Nc1c(F)cccc1F,i,-0.21,i,-8.35*,i,i,i,i
Cc1cccc(NC(=O)CN2CCc3cc4c(cc3C2C)OCCCO4)c1 (configuration not stated),i,0.81,i,i,i,i,i,i
Cc1cccc(CN2CCCC(C(=O)N3CCc4ccccc4C3)C2)c1 (configuration not stated),i,-2.1,i,i,i,i,i,i
COc1ccc2cc(CN(Cc3cccs3)Cc3nnnn3Cc3ccccc3)c(=O)[nH]c2c1,i,-1.47,i,i,i,.,.,.
Cc1cc2c(cc1S(=O)(=O)N1CCN(c3cccc(C)c3C)CC1)OCCN2C,i,-0.24,i,i,i,i,i,i
